The values that follow come from paper doi:10.1101/2024.03.05.583629.

In the experiment the target is pT7_6His-AlfaTag-HOXD13 (human, UniProt P35453 263-343). Description: PADIT-seq. Particulars: dsDNA, one strand shown.
pT7_6His-AlfaTag-HOXD13, sequence (P35453 263-343): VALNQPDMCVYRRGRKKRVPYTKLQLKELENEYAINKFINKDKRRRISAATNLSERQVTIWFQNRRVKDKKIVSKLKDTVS
For “CTCGAGGATATCAAGATCTGGCCTCGGCTAAATAAAAGGAACCTCTAGCTAGCCGACTCACTATAGGGATAATCGCCCTGAGCAAAGACC”, the binding signal was 1.68 ± 0.0988 log2FC.
To “CTCGAGGATATCAAGATCTGGCCTCGGCGAGATAAAAGGAACCTCTAGCTAGCCGACTCACTATAGGGATAATCGCCCTGAGCAAAGACC” belongs 0.43 ± 0.0919 log2FC; to “CTCGAGGATATCAAGATCTGGCCTCGGCGCGCTAAAAGGAACCTCTAGCTAGCCGACTCACTATAGGGATAATCGCCCTGAGCAAAGACC”, -0.366 ± 0.0916 log2FC; to “CTCGAGGATATCAAGATCTGGCCTCGGCATTTTAGCAGGAACCTCTAGCTAGCCGACTCACTATAGGGATAATCGCCCTGAGCAAAGACC”, 0.721 ± 0.101 log2FC.
With “CTCGAGGATATCAAGATCTGGCCTCGGCTTTTTATCAGGAACCTCTAGCTAGCCGACTCACTATAGGGATAATCGCCCTGAGCAAAGACC” the figure was 2.36 ± 0.0842 log2FC.
“CTCGAGGATATCAAGATCTGGCCTCGGCCCTCTAAAAGGAACCTCTAGCTAGCCGACTCACTATAGGGATAATCGCCCTGAGCAAAGACC” returned a binding signal of 0.681 ± 0.104 log2FC.
Turning to “CTCGAGGATATCAAGATCTGGCCTCGGCGCGTATGCGGGAACCTCTAGCTAGCCGACTCACTATAGGGATAATCGCCCTGAGCAAAGACC”, the binding signal is -1.09 ± 0.121 log2FC.
“CTCGAGGATATCAAGATCTGGCCTCGGCCTTTTAAACGGAACCTCTAGCTAGCCGACTCACTATAGGGATAATCGCCCTGAGCAAAGACC” returned a binding signal of 2.06 ± 0.0696 log2FC.
In the case of “CTCGAGGATATCAAGATCTGGCCTCGGCATTTTATTCGGAACCTCTAGCTAGCCGACTCACTATAGGGATAATCGCCCTGAGCAAAGACC”, the binding signal amounted to 1.83 ± 0.0742 log2FC.
With “CTCGAGGATATCAAGATCTGGCCTCGGCATTTTATAAGGAACCTCTAGCTAGCCGACTCACTATAGGGATAATCGCCCTGAGCAAAGACC” the figure was 3.26 ± 0.0841 log2FC; with “CTCGAGGATATCAAGATCTGGCCTCGGCTGTGTAAAAGGAACCTCTAGCTAGCCGACTCACTATAGGGATAATCGCCCTGAGCAAAGACC”, 1.46 ± 0.0852 log2FC; with “CTCGAGGATATCAAGATCTGGCCTCGGCGTTTTAGCTGGAACCTCTAGCTAGCCGACTCACTATAGGGATAATCGCCCTGAGCAAAGACC”, -0.719 ± 0.136 log2FC.
